Bioassay records as filed in PubChem BioAssay.
Hits are enriched below; roughly 11% of the tested compounds scored in any of these assays.
JMJD2A Tudor = blocks the human JMJD2A Tudor domain; O75164; AlphaScreen JMJD2A-Tudor / H3K4me3 peptide binding; Potency, µM (doses to about 114 µM), inactives show at the top dose activity change, negative = inhibition, most hits filed as inhibitors; actives 4.4% (n = 390,000); AID 504339; further: on the % scale 0 is the no-effect control and ±100 the full control effect; nearly all actives have a fitted effect of over 50% in size
PLK1 PBD block = blocks phosphopeptide binding to human PLK1 polo-box domain. Plk1 PBD binding of FITC phosphopeptide, fluorescence polarization. Potency, µM, without a hit: max response, negative = inhibition, most hits filed as inhibitors. P53350. actives 2.8% (n = 360,000); further: series mostly up to about 57 µM; on the % scale 0 is the no-effect control and ±100 the full control effect; nearly all actives have a fitted effect of over 65% in size
BAZ2B block = blocks human BAZ2B | actives 4.4% (n = 360,000) | Q9UIF8 | Potency, µM (doses to about 114 µM), for inactives: at the highest dose activity change, negative = inhibition, most hits filed as inhibitors | AID 504333 | AlphaScreen BAZ2B-H3K14Ac peptide displacement; further: on the % scale 0 is the no-effect control and ±100 the full control effect; nearly all actives have a fitted effect of over 60% in size
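BAZ2B (50 nM) with biotin-H3(5-23)K14Ac peptide (50 nM) in PBS pH 7.4, 0.01% Tween-20, preformed 30 min, then compound 30 min at room temperature; top concentration 110uM. AlphaScreen streptavidin donor/nickel chelate acceptor beads (10 ug/mL final), 20 min dark, signal read.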
HP1b chromo inh = HP1-beta chromodomain-methylated histone interaction inhibition | P83916 | actives 0.56% (n = 390,000) | AlphaScreen HP1-beta / biotin-H3K9me3 peptide binding | Potency, µM (doses to about 114 µM), inactives show top-dose activity change, negative = inhibition, most hits filed as inhibitors; further: nearly all actives have a fitted effect of over 70% in size
Target sequence (P83916 whole entry, looked up): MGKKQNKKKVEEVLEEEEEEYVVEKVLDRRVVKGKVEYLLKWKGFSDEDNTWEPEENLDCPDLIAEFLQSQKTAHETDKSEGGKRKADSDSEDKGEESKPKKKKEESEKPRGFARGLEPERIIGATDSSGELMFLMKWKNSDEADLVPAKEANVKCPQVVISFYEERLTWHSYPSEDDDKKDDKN
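AlphaScreen: HP1-beta (50 nM) preformed 30 min with biotin-H3(1-18)K9me3 peptide (50 nM) in PBS pH 7.4, 0.01% Tween-20. Compound added for 30 min at RT, then streptavidin donor/nickel chelate acceptor beads (10 ug/mL) for 30 min.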
VDR inh = inhibitors of human vitamin D receptor; P11473; VDR-SRC2-3 peptide fluorescence polarization, 2 h; Potency, µM, without a hit: max response, negative = inhibition, usual class: inhibitors; actives 0.93% (n = 400,000); AID 504847; further: on the % scale 0 is the no-effect control and ±100 the full control effect
Target sequence (P11473 whole entry, looked up): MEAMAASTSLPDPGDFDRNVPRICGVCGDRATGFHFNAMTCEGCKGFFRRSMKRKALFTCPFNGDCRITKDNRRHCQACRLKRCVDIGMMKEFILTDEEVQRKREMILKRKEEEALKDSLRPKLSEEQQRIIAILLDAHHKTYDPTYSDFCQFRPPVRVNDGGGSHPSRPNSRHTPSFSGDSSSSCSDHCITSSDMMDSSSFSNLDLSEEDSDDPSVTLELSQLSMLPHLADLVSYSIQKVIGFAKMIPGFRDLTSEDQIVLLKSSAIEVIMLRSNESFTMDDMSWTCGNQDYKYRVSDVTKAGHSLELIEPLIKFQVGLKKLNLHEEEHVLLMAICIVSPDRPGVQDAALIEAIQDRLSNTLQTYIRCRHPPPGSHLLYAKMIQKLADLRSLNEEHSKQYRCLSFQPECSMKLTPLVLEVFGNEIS
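Signal is fluorescence polarization, reporting how far test compounds block the interaction of VDR with the SRC2-3 coregulator peptide after a 2 h room-temperature incubation.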
G9a block = blocks human histone lysine methyltransferase G9a. Q96KQ7. G9a H3K9 monomethylation, AlphaScreen, 2 h. Potency, µM (highest dose often 102 µM), for the others: at the top dose activity, negative = inhibition, hits mostly inhibitors. actives 8.8% (n = 350,000); further: on the % scale 0 is the no-effect control and ±100 the full control effect; nearly all actives have a fitted effect of over 75% in size
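Chemiluminescent proximity detection of H3K9 monomethylation, read after 10 min bead incubation in the dark. Reaction: 20 nM G9a, 500 nM biotin-H3K9 peptide, 20 uM SAM cofactor, 2 h, room temperature, following 15 min enzyme-compound preincubation.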
* = called active by the depositor; ? = inconclusive; / = no result shown; [ ] = remark or other dose. The call rests on the fitted dose curve; in most records, active means well fitted curve in the direction sought with a large enough effect; inconclusive means small, poorly fitted or top-dose-only effect, or another doubt; inactive means no such curve, though single readings can be large; an effect the other way counts as inactive or inconclusive. Potency means the concentration at half of the fitted maximal effect.

SMILES | JMJD2A Tudor | PLK1 PBD block | BAZ2B block | HP1b chromo inh | VDR inh | G9a block
Cc1ccc(C2(CCNCc3ccc(N(C)C)cc3)CCOC(C(C)C)C2)cc1 (stereo not given) | 40µM* | 3% | 35µM* | ? | -2% | ?
CCOc1cc(N2CCOCC2)c(OCC)cc1NC(=O)CSc1ncccn1 | -18% | ? | -27% | -25% | -15% | 40µM*
O=C(Nc1sc2c(c1C(=O)O)CCCC2)c1ccc(Cl)cc1 | -23% | -22% | -30% | 25% | -17% | 15%[59 µM]
CCOC(=O)c1c(N)sc(-c2ccccc2)c1C | ? | 19µM* | -36% | ? | -15% | 8.9µM*
Cc1ccc(CNC(=O)c2ccc(CS(=O)Cc3ccccc3Cl)o2)cc1 (stereo not given) | -8% | -13% | -20% | 44% | 21% | -36%
COc1ccccc1CCNC(=O)c1ccc2nc[nH]c2c1 | -21% | -1% | 50µM* | 14% | 4% | -1%
CCC(=O)c1ccccc1OCCCn1cncn1 | -3% | -3% | 0% | 11% | -12% | -3%[59 µM]
O=c1ccc2cc3c([nH]c4ccc(Br)cc43)oc-2c1O | / | / | 45µM* | / | / | ?
CC(C)[C@H](NC(=O)C1CC(=O)N(c2ccc3c(c2)OCO3)C1)C(=O)NC1CCCC1 (stereo not given in full) | 21% | -13% | ? | 65% | -4% | 56µM*
CCCCN(C(=O)C1CCCC1)c1c(N)n(Cc2ccccc2)c(=O)[nH]c1=O | -17% | -8% | / | 25% | -15% | /
O=C(NCC#CCOCc1ccccc1)c1ccccc1 | -6% | 27µM* | 4% | 41% | -11% | 50µM*
O=C(Nc1ccc(Br)cc1)C1C2C=CC3(O2)C1C(=O)N(CCN1CCCCC1)C3C(=O)NC1CCCCC1 (stereo not given) | -18% | -9% | -16% | 2% | 19% | 50µM*
O=S(=O)(c1cccnc1)N1CCN(c2nc(-c3cccs3)nc3ccccc23)CC1 | -23% | / | / | 17% | 0% | /
CS(C)(=O)=O | / | / | / | / | 12% | -40%[2.33 µM]
COc1cccc2c1Oc1ncccc1N(C(=O)CCC(=O)NCc1ccc(F)cc1)C2 | 4% | -4% | -15% | 25% | 2% | 34%
O=C(O)COc1ccccc1/C=N/NC(=O)c1ccc2c(c1)OCCO2 | -17% | 0% | -31% | 28% | -7% | 35%
Cc1cc2occ(CC(=O)N(C)CC(=O)Nc3c(C)cccc3C)c2cc1C | -8% | -2% | 1% | 5% | -3% | 40µM*
COc1ccc(NC(=O)CN(C)C(=O)c2cccc(Oc3ccccc3)c2)cc1 | -22% | -13% | 2% | 23% | -8% | ?
O=C(NNC(=S)NC(=O)c1ccc(F)cc1)c1cccnc1 | -8% | -8% | 7% | 6% | -3% | 11µM*
COc1ccc(S(=O)(=O)N(C)CC(=O)NCCCn2ccnc2)cc1Cl | -8% | 4% | 1% | -15% | 2% | -2%
FC(F)(F)c1cccc(NCc2n[nH]c(=S)n2C2CCCCC2)c1 | ? | -1% | ? | 32% | -8% | 28µM*
Cc1nc(C)c(C(=O)Nc2ncc([N+](=O)[O-])s2)o1 | ? | 27µM* | ? | -22% | ? | 10µM*
COC(=O)C1CCN(C(=O)COC(=O)CNS(=O)(=O)c2ccc(SC)c([N+](=O)[O-])c2)CC1 | -30% | -8% | -11% | -16% | -10% | 7%[0.501 µM]
COCCCN=C1NN=C(c2cc(C)n(Cc3ccccc3Cl)c2C)CS1 | ? | -21% | 40µM* | ? | -25% | 28µM*
CCC(Cc1ccccc1)OC(=O)c1ccccc1C(=O)O (stereo not given) | -2% | -2% | / | 21%[57 µM] | -4% | /
SMILES | JMJD2A Tudor | PLK1 PBD block | BAZ2B block | HP1b chromo inh | VDR inh | G9a block
CCOC(=O)N1CCC(N(CCN(C)C)C(=S)Nc2ccc(OCC)cc2)CC1 | / | / | -16% | / | / | -41%
CC(C)Sc1nc2ncnc(N)c2[nH]1 | -24%[57.1 µM] | -13% | -2% | 17% | -11% | 2%
N#Cc1c(/N=C/c2ccc(-c3ccc(C(=O)O)c(Cl)c3)o2)sc2c1CCCC2 | ? | ? | ? | ? | -21% | -48%[12.7 µM]
COc1cc(CNCc2ccccn2)ccc1OCC(=O)NC1CCCCC1 | ? | 0% | 56µM* | 28% | -8% | ?
Cc1cc(C)cc(C(N)=Nc2cccc(C#N)c2)c1 | -16% | -8% | 1% | 59% | -1% | 10%[2.33 µM]
CCC(C)NCCOCCOc1ccc(Br)cc1 (stereo not given) | 11µM* | -8% | 79µM* | ? | -12% | ?
CCOC(=O)C1=C(c2ccccc2)OC(N)=C(C#N)C1c1ccncc1 (stereo not given) | -20% | -17% | -19% | 29% | -2% | 45µM*
CCCCc1ccc(C2C3=C(CC(C)(C)CC3=O)NC3=C2C(=O)c2ccccc23)cc1 (stereo not given) | ? | -14% | ? | ? | -17% | ?
Cc1ccc(-c2csc(N(CCCN3CCOCC3)C(=O)c3ccco3)n2)cc1 | -35% | -2% | ? | 0% | 11% | ?
COc1cc(C(=O)N2CCCC(c3cc(C(=O)NCc4ccccc4)no3)C2)cc(OC)c1C (stereo not given) | / | 4% | / | / | / | /
O=C(O)c1cccnc1-c1ncccc1C(=O)O | ? | 3% | -39% | -1% | -4% | 56µM*
COc1ccc2c(c1)C(CC(C)=O)N(c1ccc(-c3cccs3)cc1)C(c1ccsc1)=C2 (stereo not given) | / | -13% | / | / | / | /
N#Cc1nc(COc2ccccc2F)oc1NCc1ccc(F)cc1 | -30% | -6% | ? | -8% | ? | 35µM*
Cc1ccccc1NC(=S)NNC(=O)c1cccnc1 | 22µM* | -6% | -2% | -3% | 1% | 1.8µM*
COC(=O)C1=C(C)N(Cc2ccccc2)C(=NCC(C)C)N[C@H]1c1cccc(F)c1 | 25µM* | -15% | ? | 11% | -5% | 2%[12.7 µM]
O=[N+]([O-])c1cccc(S(=O)(=O)Nc2cccc(-c3ccc(N4CCOCC4)nn3)c2)c1 | -16% | -8% | -9% | 11% | -17% | 10µM*
CCOC(=O)c1c(C)[nH]c(O)c1C=Nc1ccc(Cl)cc1 | -35% | -23% | -34% | ? | -11% | 50µM*
